Source: PubChem BioAssay AID1529 (NMMLSC, 2009)
Screen size: about 290,000 compounds; about 4,200 (1.4%) were called active. The sample holds actives, similar compounds and a random draw of the others, so the mix is not that of the screen. Unmarked numbers belong to inactive results.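 The calls were made as follows: active = binding response more than 3 SD above or below the average of its plate-row segment, actives on both sides; inconclusive = wells at one plate position flagged as instrument error; inactive = the rest.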

What follows are compounds tested against Mitogen-activated protein kinase kinase kinase 3 (Homo sapiens) (UniProt Q99759) (assay: modulators of MEKK3-MEK5 PB1 binding, primary screen, biochemical, wildtype MEKK3, multiplex bead flow cytometry, Alexa488-MEK5 (AID 1529;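 also: Alexa488 bead fluorescence after subtracting the streptavidin-only scavenger bead signal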)). Conditions: bead-based flow cytometry, Alexa488-MEK5 binding to MEKK3; at 10 µM; actives lie on both sides.
Chain of Mitogen-activated protein kinase kinase kinase 3 (Homo sapiens) (Q99759 whole entry, looked up): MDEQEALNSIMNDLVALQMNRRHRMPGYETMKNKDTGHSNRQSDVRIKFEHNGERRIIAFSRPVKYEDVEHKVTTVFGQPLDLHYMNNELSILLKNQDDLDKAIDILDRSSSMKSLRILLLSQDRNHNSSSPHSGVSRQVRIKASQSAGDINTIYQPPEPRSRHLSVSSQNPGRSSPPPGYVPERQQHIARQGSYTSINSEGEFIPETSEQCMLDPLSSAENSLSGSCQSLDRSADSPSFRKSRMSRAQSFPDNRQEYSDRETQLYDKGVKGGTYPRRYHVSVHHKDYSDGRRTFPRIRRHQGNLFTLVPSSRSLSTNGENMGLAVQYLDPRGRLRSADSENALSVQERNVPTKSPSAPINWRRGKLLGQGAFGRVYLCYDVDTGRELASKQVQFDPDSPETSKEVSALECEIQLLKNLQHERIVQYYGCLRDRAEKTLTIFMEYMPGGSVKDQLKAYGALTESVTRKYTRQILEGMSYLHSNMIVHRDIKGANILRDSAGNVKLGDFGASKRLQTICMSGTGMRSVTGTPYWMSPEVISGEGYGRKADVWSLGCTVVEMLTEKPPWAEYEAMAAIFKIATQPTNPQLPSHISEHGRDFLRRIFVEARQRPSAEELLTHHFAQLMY

| SMILES | binding response (% of control) |
| --- | --- |
| O=C(CCNS(=O)(=O)c1ccccc1)Nc1ccc(Cl)cc1C(=O)c1ccccc1 | 107% |
| COC(=O)C1=C(c2cc3ccccc3s2)C[C@@H]2CC[C@H]1N2C(=O)NCc1cccc2ccccc12 | 105% |
| Cc1ccc(CN2CCCC(C(=O)c3ccc4c(c3)OCO4)C2)cc1C (stereo not given) | 49% [inhibitor] (active) |
| CNCC(O)c1cc(F)c(OCc2ccccc2)c(OCc2ccccc2)c1F (stereo not given) | 103% |
| Fc1ccc(N2CCN(Cc3ccc4c(c3)OCO4)CC2)cc1 | 98% |
| COc1ccc(-c2nn(CCC#N)cc2C(=O)Nc2ccc(C(C)=O)cc2)cc1 | 111% |
| CN(C)CC1CCCCC1OC(=O)c1ccc(Cl)c(Cl)c1 (stereo not given) | 135% (active) |
| COc1ccc2c(c1O)-c1cccc3c1[C@@H](C2)N(C)CC3 | 95% |
| COc1ccc2[nH]c3c(c2c1)CCN[C@H]3C | 105% |
| COc1ccc2c(c1)[C@]13CCCCC1C(C2)N(C)CC3 (stereo not given in full) | 100% |
| CN1CCN(C(=S)SCC(=O)Nc2ccc(Cl)cc2C(=O)c2ccccc2)CC1 | 108% |
| CN(C)CC1Oc2ccccc2OC1(O)c1ccccc1 (stereo not given) | 106% |
| COC(=O)C1=C(c2cc3ccccc3s2)C[C@@H]2CC[C@H]1N2C(=O)NC(C)C | 108% |
| CCCn1c(C(=O)c2ccccc2OC)nc2ccccc21 | 98% |
| COc1ccc(C(=O)C2CCCN(Cc3ccc(C)s3)C2)cc1OC (stereo not given) | 103% |
| O=C(COC(=O)c1ccccc1)Nc1ccc(Cl)cc1C(=O)c1ccccc1 | 131% (active) |
| Cc1cc(=O)oc2c(C)c(OCC(=O)N3CCN(Cc4ccc5c(c4)OCO5)CC3)ccc12 | 106% |
| CC[C@H]1CC2CN3CCc4c([nH]c5ccccc45)C(C(=O)OC)(C2)C13 (stereo not given in full) | 99% |
| COc1cccc(OC)c1C(=O)NC(=S)N1C[C@H]2C[C@H](C1)c1cccc(=O)n1C2 | 103% |
| COC(=O)C1=C(c2cc3ccccc3s2)C[C@@H]2CC[C@H]1N2C(=O)NCCO | 107% |
| O=C1NC(=O)C(CCc2ccccn2)(Cc2cccc(Cl)c2Cl)C(=O)N1c1ccc(Br)cc1 (stereo not given) | 89% |
| COC(=O)C1=C(c2ccccc2)C[C@@H]2CC[C@H]1N2C(=O)N1CCCCC1 | 102% |
| COC(=O)C1=C(c2cc3ccccc3o2)C[C@@H]2CC[C@H]1N2C(=O)NC1CCCCC1 | 103% |
| O=C(Cc1ccccc1[N+](=O)[O-])N1CCN(Cc2ccc3c(c2)OCO3)CC1 | 46% [inhibitor] (active) |
| COc1cccc(C(=O)N2C[C@H]3C[C@@H](C2)c2cccc(=O)n2C3)c1 | 98% |
| CCOc1ccc(CN(CCCl)CCCl)cc1C(=O)OC | 111% |
| NCC(O)c1ccc(O)cc1 (stereo not given) | 74% [inhibitor] (active) |
| Cc1ccc(N2C(=O)NC(=O)C(CCc3ccncc3)(Cc3cccc(Cl)c3Cl)C2=O)cc1 (stereo not given) | 138% (active) |
| CN(C)C(=O)Oc1ccc2c(c1)O/C(=C\c1ccccc1)C2=O | 102% |
| Cc1ccsc1C(=O)C1CCCN(Cc2ccc(O)cc2)C1 (stereo not given) | 96% |
